TcdB_GH_inh: blocks C. difficile toxin B glycohydrolase activity; TcdB glycohydrolase enzymatic assay, plate reader; inhibition, % at 9.99 µM; 0.24% of 350,000 active; AID 652162; in the data active means inhibition above about 10%
BioA_inh-1: inhibitors of Mycobacterium tuberculosis BioA enzyme | 0.096% of 360,000 active | purified M. tuberculosis BioA enzyme, plate reader | inhibition, % at 9.99 µM | AID 602481; in the data active means inhibition above about 40%; inconclusive means no clear call, values can overlap the other calls
Y_pestis_TopoI: blocks Yersinia pestis topoisomerase I activity; Y. pestis Topo-I cleavage product accumulation, plate reader; activity, % at 10 µM; 0.064% of 360,000 active; AID 504884; in the data active means activity above about 50%, passing the limit was not always enough; inconclusive means no clear call, values can overlap the other calls
BioA_inh-2: Mtb BioA enzyme inhibition; 310 tested, under 10 active; max activity, %; shares compounds with BioA_inh-1; purified BioA enzyme, plate reader, dose response;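 further: top concentration of the dilution series was 10 µM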
HepG2_cytotox: HepG2 viability loss; shares compounds with BioA_inh-1; HepG2 cytotoxicity, plate reader; max activity, %; 310 tested, under 10 active; AID 651898
3T3_cytotox_5: kills NIH3T3 cells; NIH3T3 cytotoxicity, plate reader; activity change, negative = cytotoxicity, % at 26 µM; 310 tested, under 10 active; AID 651900; shares compounds with BioA_inh-1
Active calls of the source: *; i = inactive; ? = inconclusive; nt = not tested or not shown; [ ] = another dose, or the depositor's remark. Rows were chosen to be rich in hits. Some 0.32% of all compounds tested hit in one or more screens of this group. Unless noted, how the calls were made is not given here.

SMILES TcdB_GH_inh BioA_inh-1 Y_pestis_TopoI BioA_inh-2 HepG2_cytotox 3T3_cytotox_5
C[C@H](CO)N1C[C@H](C)[C@H](CN(C)C(=O)Nc2cccc3ccccc23)Oc2c(NC(=O)c3nc4ccccc4s3)cccc2C1=O 0 -1 nt nt nt nt
Cc1c(C(N)=O)sc(N)c1C(=O)OC(C)C nt 92* -7 -5 -5 -14
Cc1ccc(S(=O)(=O)N(C)C)cc1NC(=O)CSc1nncs1 1 51* 18 -6 -8 -1
CC(C)c1cn(CC[C@H]2CC[C@H](NC(=O)Nc3cc(Cl)cc(Cl)c3)[C@@H](CO)O2)nn1 -1 1 nt nt nt nt
CCN(Cc1ccccc1)S(=O)(=O)c1ccc2c(c1)NC(=O)CS2 2 2 23 nt nt nt
O=C(C1CC1)N1CC[C@@H]2[C@H](CO)Nc3ccc(Br)cc3[C@@H]21 -1 85* nt ? i -5
CC(=O)Nc1cccc2cc(S(=O)(=O)O)ccc12 0 nt nt nt nt nt
Cc1ccc(S(=O)(=O)N(C)C[C@@H]2OCCCC[C@H](C)Oc3ccc(NC(=O)c4ccccc4)cc3C(=O)N([C@H](C)CO)C[C@H]2C)cc1 0 0 nt nt nt nt
Cc1cc(=O)oc2cc(OCC(=O)Nc3cccnc3)ccc12 0 13 9 nt nt nt
CO[C@H]1CN(C)C(=O)c2cc(NC(=O)c3ccccc3F)ccc2OC[C@H](C)N(CC2CC2)C[C@@H]1C -1 4 nt nt nt nt
O=C(Cc1ccccn1)N[C@H]1CC[C@H](CCn2cc(-c3cccnc3)nn2)O[C@@H]1CO 0 3 nt nt nt nt
CCN1[C@H](C(=O)NCc2ccccc2)[C@@H](CO)[C@@H]2Cn3c(ccc(-c4cccnc4)c3=O)[C@@H]21 1 41* nt 32 i 6
C[C@H]1CN([C@@H](C)CO)C(=O)c2cccc(NC(=O)Nc3ccc4c(c3)OCO4)c2O[C@H]1CN(C)C(=O)NC1CCCCC1 0 3 nt nt nt nt
C[C@H](CO)N1C[C@H](C)[C@H](CN(C)C(=O)NC2CCCCC2)Oc2c(NS(=O)(=O)c3ccc(F)cc3)cccc2C1=O 2 0 nt nt nt nt
Cc1ccc(-c2nnc(SCC(=O)N3CCCC3)o2)cc1 nt nt -2 nt nt nt
CO[C@@H]1CN(C)C(=O)c2ccc(NS(=O)(=O)c3cn(C)cn3)cc2OC[C@H](C)N(CCC(F)(F)F)C[C@H]1C 0 nt nt nt nt nt
COc1ccccc1C#Cc1ccc2c(c1)[C@H]1[C@H](CCN1S(=O)(=O)c1cccc(C)c1)[C@H](CO)N2 -1 nt nt nt nt nt
COc1cc(/C=N/Nc2nc(N3CCCC3)nc(N3CCCC3)n2)ccc1O nt -2 3 nt nt nt
CNC[C@H]1Oc2c(NC(=O)c3ccc(-c4nccs4)cc3)cccc2C(=O)N([C@H](C)CO)C[C@@H]1C -1 0 nt nt nt nt
O=C(c1ccncc1)N1CC[C@@H]2[C@@H](CO)Nc3ccc(Br)cc3[C@@H]21 nt 48* nt -5 i -2
C[C@@H]1CN([C@H](C)CO)S(=O)(=O)c2ccc(C3=CCCCC3)cc2O[C@H]1CN(C)C(=O)CN(C)C -3 0 nt nt nt nt
O=C(C[C@H]1CC[C@@H](NC(=O)Nc2ccc3c(c2)OCO3)[C@@H](CO)O1)NCc1ccc(F)cc1 -1 -3 nt nt nt nt
CCC(=O)Nc1ccc2c(c1)C(=O)N(C)C[C@@H](OC)[C@H](C)CN(Cc1ccccn1)[C@H](C)CO2 -2 -2 nt nt nt nt
COc1ccc2c(c1)c(C(=O)CN1CCC3(CC1)OCCO3)c(C)n2Cc1ccccc1 nt 59* 17 -6 -8 -10
C[C@H]1CCCCO[C@H](CN(C)S(=O)(=O)c2ccccc2)[C@@H](C)CN([C@@H](C)CO)C(=O)c2cc(NC(=O)Nc3ccc(C(F)(F)F)cc3)ccc2O1 0 -1 nt nt nt nt
SMILES TcdB_GH_inh BioA_inh-1 Y_pestis_TopoI BioA_inh-2 HepG2_cytotox 3T3_cytotox_5
C[C@@H]1CN([C@@H](C)CO)C(=O)c2cc(C3=CCCCC3)cnc2O[C@H]1CN(C)Cc1ccccc1F 1 4 nt nt nt nt
C[C@H](NC(=O)[C@H]1[C@H](CO)[C@H]2Cn3c(ccc(-c4cccc(F)c4)c3=O)[C@H]2N1C)c1ccccc1 0 nt nt nt nt nt
Cc1ccc(S(=O)(=O)Nc2ccc3c(c2)C(=O)N([C@H](C)CO)C[C@H](C)[C@H](CN(C)C)OCCCC[C@H](C)O3)cc1 1 -3 nt nt nt nt
CNC(=O)C[C@@H]1CC[C@@H]2[C@@H](COc3ccc(NC(=O)c4ccc(C(F)(F)F)cc4)cc3C(=O)N2C)O1 nt 1 nt nt nt nt
COc1cc2c(cc1OC)-c1cc3ccc4c(c3c[n+]1CC2)OCO4 0 -24 -11 nt nt nt
CCNC(=O)[C@@H]1[C@@H](CO)[C@@H]2Cn3c(ccc(-c4cccnc4)c3=O)[C@@H]2N1Cc1ccc2c(c1)OCO2 1 64* nt 3 i 6[23.5_µM]
CCCN(C)C[C@H]1Oc2ncc(-c3ccccc3F)cc2C(=O)N([C@H](C)CO)C[C@@H]1C -2 -1 nt nt nt nt
C[C@@H](C(=O)N1CCN(Cc2ccc3c(c2)OCO3)CC1)n1nnc2ccccc2c1=O 1 70* 0 -9 -10 -2
CN(C)C(=O)C[C@H]1C[C@H]2c3cc(NC(=O)C4CCC4)ccc3O[C@H]2[C@@H](CO)O1 1 -1 nt nt nt nt
O=C(Nc1cccnc1)c1ccc(N2CCOCC2)c([N+](=O)[O-])c1 -2 49* 1 -3 24 7
C=CCn1c(COc2ccccc2F)nnc1SCCN1C(=O)c2ccccc2C1=O nt 44* 20 -7 12 0
CC(=O)N1[C@H](CO)[C@H](c2ccc(-c3cncnc3)cc2)[C@@H]1CN(C)C(=O)C1CC1 -1 nt nt nt nt nt
O=C(CSc1nc2cc(C(=O)O)ccc2c(=O)n1-c1ccc(F)cc1)Nc1ccc(F)c(F)c1F 0 81* -4 -9 -8 -12
COc1cccc(S(=O)(=O)Nc2ccc3c(c2)[C@H]2C[C@@H](CC(=O)NCc4ccccc4F)O[C@@H](CO)[C@H]2O3)c1 0 -1 nt nt nt nt
CCOC(=O)c1c(N)sc(C(N)=O)c1C nt 58* -1 -8 -9 0
CCN(CC)S(=O)(=O)c1ccc(NC(=O)c2ccc(Cl)nc2)cc1 1 52* 0 -10 -11 -9
Cc1nc2nc(SCC(=O)N3CCC4(CC3)OCCO4)nn2c(C)c1Cc1ccccc1 nt 74* 23 -9 25 8
O=[N+]([O-])c1cccc(C(=Nc2ccccc2Cl)NO)c1 nt 2 6 nt nt nt
Cc1ccc(S(=O)(=O)N(C)C[C@H]2Oc3ccc(NC(=O)CCCN(C)C)cc3CC(=O)N([C@H](C)CO)C[C@@H]2C)cc1 0 1 nt nt nt nt
CN1c2ccc(-c3ccccc3)cc2[C@@H]2[C@@H](CCN2C(=O)Cc2cccnc2)[C@H]1CO -1 nt nt nt nt nt
CN(C)C(=O)[C@H]1[C@H](CO)[C@H]2Cn3c(ccc(-c4cccc(F)c4)c3=O)[C@@H]1N2CCc1ccccc1 1 2 nt nt nt nt
O=C(CSc1nc2ccccc2c(=O)n1-c1ccc(F)cc1)Nc1ccc(C(=O)O)cc1 -2 0 -3 nt nt nt
Cc1cc(/C=C(/C#N)C(=O)Nc2ccccc2)c(C)n1-c1cccnc1 0 55* 1 -7 6 -1
CCC(=O)N1CC(=O)N2[C@@H](CO)[C@H](c3ccc(C#CC4CCCCC4)cc3)[C@@H]2C1 3 nt nt nt nt nt
